Sampled rows, rich in hits. Any-hit rate of the full collection: about 8.9%.
IMPase Li inh: cell-permeable IMPase inhibitors with lithium potentiation; CHO-M1 cells, IP1 TR-FRET (IP-One), carbachol + lithium; Potency, µM (highest dose often 59.4 µM), for inactives: at the top dose activity, negative = IMPase inhibition, actives largely listed as inhibitors; hit rate 0.35% among 210,000;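 further: IP1 builds up when IMPase is blocked and the TR-FRET signal falls; potency means the concentration at half of the fitted maximal effect; plate controls were basal vehicle for no effect and high inhibitor control for full effect; nearly all actives have a fitted effect of over 50% in size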
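CHO cells stably expressing M1 receptor (2000/well) were cultured 16–30 h, then exposed to compounds with a small lithium addition for 30 min at 37C. IP1 was measured by TR-FRET competition; AC50 from Hill fits.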
ALDH1A1 block: blocks purified human ALDH1A1 activity. P00352. Purified ALDH1A1, NADH fluorescence, propionaldehyde substrate. Potency, µM (titrated, usually from 75.3 µM), for the others: top-dose activity, negative = inhibition, actives largely listed as inhibitors. hit rate 7.3% among 220,000; active means well fitted inhibition curve with a large enough effect, not every such curve was filed as active; inconclusive means small, poorly fitted or top-dose-only effect, or another doubt; inactive means no such curve, though single readings can be large or run the other way;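 further: potency means the concentration at half of the fitted maximal effect; plate controls were no enzyme wells and a reference inhibitor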
Target sequence (P00352 whole entry, looked up): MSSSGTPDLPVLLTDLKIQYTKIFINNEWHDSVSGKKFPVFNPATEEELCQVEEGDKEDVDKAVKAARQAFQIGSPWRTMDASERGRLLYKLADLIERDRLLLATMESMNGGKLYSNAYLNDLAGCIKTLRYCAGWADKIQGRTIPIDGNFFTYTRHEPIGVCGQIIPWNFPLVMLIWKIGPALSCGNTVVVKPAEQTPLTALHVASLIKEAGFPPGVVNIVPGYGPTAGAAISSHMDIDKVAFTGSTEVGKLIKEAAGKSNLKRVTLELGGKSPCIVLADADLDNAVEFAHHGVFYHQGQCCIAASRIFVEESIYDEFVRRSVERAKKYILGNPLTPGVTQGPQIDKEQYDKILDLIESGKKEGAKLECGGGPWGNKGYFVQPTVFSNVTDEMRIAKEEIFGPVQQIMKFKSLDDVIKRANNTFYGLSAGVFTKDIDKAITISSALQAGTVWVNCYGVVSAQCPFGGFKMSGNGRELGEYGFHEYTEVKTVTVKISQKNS
NPSR antag: blocks cAMP signaling of the human neuropeptide S receptor; Potency, µM (highest dose often 38.3 µM), for inactives: at the top dose activity change, negative = inhibition, hits mostly inhibitors; AID 1461; Q6W5P4; CHO-NPSR cells, cAMP TR-FRET, antagonist mode; hit rate 1% among 220,000; further: potency means the concentration at half of the fitted maximal effect; nearly all actives have a fitted effect of over 50% in size
IMPase inh: IMPase inhibition in cells | 120,000 tested, under 10 active | inhibition (IP1 accumulation), % at 46.1 µM | CHO-M1 cells, IP1 accumulation, HTRF TR-FRET ratio | P97697 | AID 901; active means well fitted curve in the direction sought with a large enough effect in the signal ratio, not every such curve was filed as active; inconclusive means small, poorly fitted or top-dose-only effect, or a change in a side signal; inactive means no such curve, though single readings can be large or run the other way; the % refers to the signal ratio;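 further: cells stimulated with carbachol in lithium chloride buffer; plate controls were DMSO basal wells for no effect and reference inhibitor wells for full effect; higher means more IMPase inhibition seen as more IP1 and lower FRET ratio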
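In this qHTS, compounds (final up to 46 uM) act on CHO-M1 cells that are then activated through the M1 receptor with carbachol, in pH 7.4 buffer containing 50 mM LiCl, for 30 min. IP1 accumulation is quantified by the IP-One immunoassay.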
12-hLO inh: blocks human 12-lipoxygenase activity; AID 1452; Potency, µM (series often up to 57.1 µM), for the others: at the top dose activity change, negative = inhibition, actives largely listed as inhibitors; hit rate 0.12% among 150,000; purified 12-hLO, xylenol orange hydroperoxide absorbance; P18054; further: potency means the concentration at half of the fitted maximal effect; nearly all actives have a fitted effect of over 55% in size
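Xylenol orange chromogenic assay: hydroperoxide from 12hLO oxidises Fe(II), giving red-shifted Fe(III)-XO absorbance. Conditions: 150 nM enzyme, 40 uM arachidonic acid, 25 mM Hepes pH 7.0, 0.01% Triton X-100, 30 min, room temperature.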
HPGD inh: blocks human HPGD enzyme activity; P15428; purified HPGD, NADH fluorescence kinetic, PGE2 substrate; Potency, µM, inactives show top-dose activity change, negative = inhibition, most hits filed as inhibitors; hit rate 4.3% among 150,000; active means well fitted inhibition curve with a large enough effect, not every such curve was filed as active; inconclusive means small, poorly fitted or top-dose-only effect, or another doubt; inactive means no such curve, though single readings can be large or run the other way; further: potency means the concentration at half of the fitted maximal effect
Target sequence (P15428 whole entry, looked up): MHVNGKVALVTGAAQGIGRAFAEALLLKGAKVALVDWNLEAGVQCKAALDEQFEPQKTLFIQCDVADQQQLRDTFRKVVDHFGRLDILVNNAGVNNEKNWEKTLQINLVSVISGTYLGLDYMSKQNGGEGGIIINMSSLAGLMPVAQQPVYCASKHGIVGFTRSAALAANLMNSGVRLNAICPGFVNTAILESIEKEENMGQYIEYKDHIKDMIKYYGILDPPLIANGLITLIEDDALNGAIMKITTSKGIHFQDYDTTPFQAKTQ
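20 nM HPGD preincubated 15 min at room temperature with compound in 50 mM Tris-HCl pH 8, 0.01% Tween 20. Started with 1 mM NAD+ and 30 uM prostaglandin E2; NADH fluorescence (360/450 nm) read 5 times over 30-s intervals, last minus first.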
An asterisk follows results filed as active; ? = inconclusive; / = no result shown; [ ] = dose if it differs, or a comment. Unless noted, the call rests on the fitted dose curve; in most records, active means well fitted curve in the direction sought with a large enough effect; inconclusive means small, poorly fitted or top-dose-only effect, or another doubt; inactive means no such curve, though single readings can be large; an effect the other way counts as inactive or inconclusive. Unless noted, on the % scale 0 is the no-effect control and ±100 the full control effect.

SMILES	IMPase Li inh	ALDH1A1 block	NPSR antag	IMPase inh	12-hLO inh	HPGD inh
CCCN=Cc1c(CCC)[nH]n(-c2nc3ccccc3s2)c1=O	-1%[38.3 µM]	14µM*	?	10	13%	-23%
O=C(O)C1CCCCC1C(=O)Nc1ccc(-c2ccccc2)cc1 (configuration not stated)	0%	-12%	-7%	/	/	/
Cc1cc(C)c(C)c(S(=O)(=O)N2CCN(c3ccc(O)cc3)CC2)c1C	0%	22µM*	?	/	/	/
COc1ccc(C(=O)CC(=O)c2ccc(C(C)(C)C)cc2)cc1	3%	?	/	/	-7%	-6%
O=C(NC1CC1)C1=C[C@@H](c2ccc3c(c2)OCO3)C[C@@H](OCc2ccc(CO)cc2)O1	-12%	4%	18%	/	/	/
O=C(NC1CCCC1)C(c1ccncc1)N(Cc1ccccc1)C(=O)c1ccc(-c2ccccc2)[nH]1 (configuration not stated)	8%	22µM*	-38%	/	2%	-20%
S=c1ccss1	1%	2.2µM*	/	/	-25%	6.3µM*
CCc1nnc(NS(=O)(=O)c2ccc(N/C=C/C(=O)c3ccc(C)cc3)cc2)s1	8%	?	-23%	/	-1%	18µM*
O=C(N/N=C/c1ccc([N+](=O)[O-])o1)c1ccc(O)cc1	28%	25µM*	13µM*	/	-7%	-30%
Cn1ccnc1Sc1nnnn1-c1ccccc1	-1%[38.3 µM]	-7%	-3%[46.1 µM]	-5	8%	-2%
CC12CC3(O)OC(O1)C1(COC(=O)c4ccccc4)[C@@H]3CC21O[C@@H]1O[C@H](CO)[C@@H](O)[C@H](O)[C@H]1O	11%	19%	/	/	-1%[0.00818 µM]	2%
COc1cnc(-c2ccccn2)nc1Sc1ccc(F)cc1	12%	7.9µM*	-16%	/	/	/
CCNC(=O)COC(=O)C1CCC(=O)N(c2ccc(OC)cc2)C1c1ccc(OC)cc1 (configuration not stated)	55%[38.3 µM]	8.9µM*	-10%[46.1 µM]	-4	-2%	-9%
CCOC(=O)C1=C(N)OC2=C(C(=O)CCC2)C1c1ccco1 (configuration not stated)	-2%[38.3 µM]	-8%	-20%[46.1 µM]	8	-9%	-8%
CCOC(=O)C1CCN(Cc2nc3ccc([N+](=O)[O-])cc3c(=O)n2-c2ccc(OC)cc2OC)CC1	3%	20µM*	-25%	/	/	/
COc1cc2c(cc1OC)-c1cc3nc4ccccc4nc3n1C(C)(C)C2	5%	?	/	-7	-22%	?
CCCCOC(=O)Nc1ccc(C)c(Cl)c1	26%[38.3 µM]	12%	-6%[46.1 µM]	11	-9%	16µM*
CCC(=O)Oc1ccc(C(=O)Nc2cccc(C(=O)NC(C)(C)C)c2)cc1	4%	-2%	3%	/	/	/
CC(C)Cn1cnc2c(=O)oc3ccccc3c21	22%[38.3 µM]	8%	-8%[46.1 µM]	0	5%	-22%
CN(CC(=O)Nc1sccc1C#N)C1CCCCC1	12%	?	3%[46.1 µM]	-5	-8%	-28%
CCOc1ccc(C(CC(=O)O)NC(=O)c2sc3ccccc3c2Cl)cc1 (configuration not stated)	8.9µM*	-13%	?	-29	-4%	-29%
Cc1c(N/N=C(\C#N)C(=O)c2ccc(Cl)cc2)c(=O)n(-c2ccccc2)n1C	16%	?	-32%	/	?	28µM*
CC(=O)OCCn1c(=O)c2cc3c(=O)n(CCOC(C)=O)c(=O)c3cc2c1=O	11%[38.3 µM]	?	2%[46.1 µM]	5	-2%	0%
Cc1cccc2sc(NNC(=O)c3ccc(S(=O)(=O)N4CC(C)CC(C)C4)cc3)nc12 (configuration not stated)	7%	?	-1%	/	-27%	-8%
CSc1ccc(S(=O)(=O)N(CC(=O)NN=C2CCN(C)CC2)c2ccc(C)cc2)cc1	-5%	5µM*	10%	/	/	/
SMILES	IMPase Li inh	ALDH1A1 block	NPSR antag	IMPase inh	12-hLO inh	HPGD inh
Cc1cccc2nc(Cn3c(=O)n(CCCC(=O)NCc4ccco4)c(=O)c4ccccc43)cc(=O)n12	-1%	20µM*	4%	/	-10%	28µM*
O=C(/C=C/Nc1ccc(F)c(Cl)c1)c1ccco1	15%[38.3 µM]	28µM*	13%[46.1 µM]	4	-14%	-24%
CCc1ccc(NC(=O)CC2C(=O)Nc3c2c(=O)n(C)c(=O)n3C)cc1 (configuration not stated)	-10%[38.3 µM]	100µM*	-8%[46.1 µM]	3	8%	-19%
O=C(NNC(=S)NCc1ccc(Cl)cc1)c1ccc(Br)o1	2%	-1%	-4%	/	/	/
Cc1csc(NC(=O)c2c(-c3c(Cl)cccc3Cl)noc2C)n1	27%[38.3 µM]	-13%	?	0	4%	-13%
O=C(OCCN1CCOCC1)c1ccc(OCCN2CCOCC2)cc1	-7%[38.3 µM]	16%	4%[46.1 µM]	-4	4%	-9%
O=C(CSCc1c(Cl)cccc1Cl)NCc1ccco1	9%	?	-5%[46.1 µM]	7	-3%	8.9µM*
O=S(=O)(NC1CCCCC1Nc1ccc(Cl)cc1)c1ccccc1 (configuration not stated)	14%	14µM*	-28%	/	-5%	-2%
COc1ccc(C(=O)CCN2CCc3cc(OC)c(OC)cc3C2)cc1	2%	0.22µM*	5%	/	/	/
O=C(O)CCS(=O)(=O)c1nc(-c2cccs2)cc(C(F)(F)F)n1	-3%[38.3 µM]	?	-6%[46.1 µM]	-10	1%	?
Cc1cccc(C)c1NC(=O)/C(=C/c1ccco1)c1ccccc1	7%[38.3 µM]	?	?	2	-11%	-10%
O=C(c1cc(-c2ccc(Cl)c(Cl)c2)on1)N1CCCCC1	0%[38.3 µM]	8.9µM*	-11%[46.1 µM]	8	-10%	2.8µM*
CCCn1c(SCC(=O)N(CC)CC)nnc1-c1ccncc1	1%	3%	9%	/	/	/
CC(C)C(=O)N(Cc1ccc(F)cc1)Cc1nc2ccccc2c(=O)[nH]1	3%	1%	9%	/	/	/
O=C(c1ccccc1)c1nnc(-c2ccncc2)o1	21%[38.3 µM]	5%	-1%[46.1 µM]	9	3%	-17%
O=C(CSc1nc2c(cnn2-c2ccc(F)cc2)c(=O)[nH]1)N1N=C(c2cccs2)CC1c1ccc(F)cc1 (configuration not stated)	5%	?	-29%	/	2%	?
CS(=O)(=O)Nc1ccc(C(=O)NCCSCc2ccccc2)cc1	0%	11µM*	4%	/	/	/
Cc1cccc(Cn2c(SCCN3CCOCC3)nc3c2c(=O)n(C)c(=O)n3C)c1	2%[38.3 µM]	?	?	0	3%	-5%
O=C(Nc1ccc(S(=O)(=O)Nc2nccs2)cc1)c1ccc(F)c(S(=O)(=O)N2CCOCC2)c1	5%	5µM*	1%	/	/	/
Cc1ccc(CNC(=O)CSCc2ccccc2)cc1	-5%	-7%	9%	/	/	/
C/C(CC1CC(C)OC1=O)=N\NC(N)=S (configuration not stated)	-14%	11%	49%	-7	-5%	-8%

Screens deposited in PubChem by National Center for Advancing Translational Sciences (NCATS).
